Test results reported in PubChem BioAssay (NCATS).
Records with an inconclusive call do not appear. The source made the active and inactive calls. Calls follow the shape of the dose curve; as a rule, active = well fitted curve in the direction sought with a large enough effect; inconclusive = small, poorly fitted or top-dose-only effect, or another doubt; inactive = no such curve, though single readings can be large; an effect the other way counts as inactive or inconclusive.

Experiments:
[1] = tested on: CRL-7250; assay: Cytotoxic Profiling of Annotated Libraries Using Quantitative High-Throughput Screening (AID 1296008); conditions: Five cell lines viability, CellTiter-Glo ATP luminescence, 48-72 h; max response: active compounds read low; also: nearly all actives have a fitted effect of over 60% in size; also: potency is read from the fitted curve at half-maximal effect; as to max response: % is scaled to controls: 0 for no effect and ±100 for the full control effect
How it was run: (§1)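 Cells exposed to compounds for 48 or 72 hr at 37 degrees Celsius. Viability read as ATP-coupled luminescence with CellTiter-Glo after 10 min at room temperature.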

[2] = tested on: HEK293; assay: as above; conditions: Five cell lines viability, CellTiter-Glo ATP luminescence, 48-72 h; max response: active compounds read low
How it was run: as §1

[3] = tested on: HaCat; assay: as above; conditions: Five cell lines viability, CellTiter-Glo ATP luminescence, 48-72 h; max response: active compounds read low
How it was run: as §1

[4] = tested on: KB-3-1; assay: as above; conditions: Five cell lines viability, CellTiter-Glo ATP luminescence, 48-72 h; max response: active compounds read low
How it was run: as §1

[5] = tested on: NIH3T3; assay: as above; conditions: Five cell lines viability, CellTiter-Glo ATP luminescence, 48-72 h; max response: active compounds read low
How it was run: as §1

[6] = tested on: HEK293T; assay: qHTS assay to identify novel small-molecules to repurpose for Merkel cell carcinoma treatment (AID 1296009); conditions: MCC and control cell lines, CellTiter-Glo viability, 72 h; series mostly up to 44.8 µM; also: nearly all actives have a fitted effect of over 60% in size
How it was run: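 CellTiter-Glo luminescence after 72 hr compound exposure at 37 degree celsius gave cell viability. Libraries NPC and MIPE were run as 8- and 11-point dose responses; RLUs normalized to DMSO (negative) and no-cell (cytotoxicity) controls.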

[7] = tested on: C33A; assay: Primary qHTS to identify gynecologic anti-cancer compounds using libraries of approved drugs and bioactive compounds (AID 1345084); conditions: Gynecologic cancer cell panel viability, ATPlite luminescence, 48 h; series mostly up to 57.5 µM; also: % is scaled to controls: 0 for no effect and ±100 for the full control effect; nearly all actives have a fitted effect of over 55% in size
How it was run: (§2)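 Measured: luminescence after ATPlite addition (15 min, RT). Exposure: 48 h, 37 C, 5% CO2.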

[8] = tested on: CAOV3; assay: as above; conditions: Gynecologic cancer cell panel viability, ATPlite luminescence, 48 h; series mostly up to 57.5 µM
How it was run: as §2

[9] = tested on: CASKI; assay: as above; conditions: Gynecologic cancer cell panel viability, ATPlite luminescence, 48 h; series mostly up to 57.5 µM
How it was run: as §2

[10] = tested on: Es-2; assay: as above; conditions: Gynecologic cancer cell panel viability, ATPlite luminescence, 48 h; series mostly up to 57.5 µM
How it was run: as §2

[11] = tested on: HeLa; assay: as above; conditions: Gynecologic cancer cell panel viability, ATPlite luminescence, 48 h; series mostly up to 57.5 µM
How it was run: as §2

CC(C)CC1(C(=O)OCc2ccc(O[C@@H]3O[C@H](CO)[C@@H](O)[C@H](O)[C@H]3O)cc2)CC(=O)OC(C(=O)O)CC(=O)OCC2OC(O1)C(OC(=O)/C=C/c1ccc(O)cc1)C(O)C2O (stereo partly drawn)
inactive: max response [1] 2.72% | outcome [2] | max response [3] -1.08% | max response [4] 8.15% | outcome [5] | outcome [6] inactive [at 9.27 µM] | activity change, negative = cytotoxicity [7] -0.106% [at 11.6 µM] | activity change, negative = cytotoxicity [8] 1.66% [at 11.6 µM] | activity change, negative = cytotoxicity [9] -1.89% [at 11.6 µM] | activity change, negative = cytotoxicity [10] 11.3% [at 11.6 µM] | activity change, negative = cytotoxicity [11] 0% [at 11.6 µM]

O=c1c2cccnc2n(-c2cccc([N+](=O)[O-])c2)c(=O)n1Cc1ccncc1
inactive: outcome [1] | outcome [2] | max response [3] -29.4% | outcome [4] | max response [5] -3.44% | Potency [6] | Potency [7] | Potency [8] | Potency [9] | Potency [10] | Potency [11]

C=C1CCC2[C@@](C)(C=O)CCC[C@]2(C)[C@H]1CC/C(C)=C/CO (stereo partly drawn)
inactive: outcome [1] | outcome [2] | max response [3] 3.6% | max response [4] 7.89% | max response [5] 1.05% | Potency [6] | Potency [7] | Potency [8] | Potency [9] | Potency [10] | Potency [11]

COCCN(C)Cc1ccc2nc3sc(C(=O)N(C)C4CCCCC4)cn3c2c1
inactive: outcome [1] | outcome [2] | max response [3] -3.7% | outcome [4] | max response [5] -0.706% | Potency [6] | Potency [7] | Potency [8] | Potency [9] | Potency [10] | Potency [11]

CC1=CC(=O)C2C(C)(C)CC(O)CC2(C)C1CO (stereo not drawn)
inactive: max response [1] -38.7% | outcome [2] | max response [3] -3.16% | outcome [4] | max response [5] 2.39% | Potency [6] | Potency [7] | Potency [8] | Potency [9] | Potency [10] | Potency [11]

COc1c2c(c(C)c3c1C(=O)OC3)O[C@@]1(C)C[C@@H](O)[C@]34O[C@](OC)(CC[C@]3(C)[C@H]1C2)OC4(C)C
inactive: outcome [1] | outcome [2] | max response [3] -1.6% | outcome [4] | max response [5] 2.2% | Potency [6] | Potency [7] | Potency [8] | Potency [9] | Potency [10] | Potency [11]

CC[C@H](C)/C=C(C)/C=C/C(=O)Cc1cc(O)c(C)c(O)c1C=O
inactive: max response [1] -3.98% | outcome [2] | max response [3] 4.71% | max response [4] 7.23% | max response [5] 3.96% | Potency [6] | Potency [7] | Potency [8] | Potency [9] | Potency [10] | Potency [11]

COc1cc2c(cc1O)C1(OC)Cc3ccc4c(c3C1N(C)CC2)OCO4 (stereo not drawn)
inactive: max response [1] -5.51% | outcome [2] | max response [3] -3.77% | max response [4] 9.56% | max response [5] 2.76% | Potency [6] | Potency [7] | Potency [8] | Potency [9] | Potency [10] | Potency [11]

COC1=Cc2c(nc3n(c2=O)C(C)C(=O)NC3(O)C(C)C)OC=C1 (stereo not drawn)
inactive: outcome [1] | outcome [2] | max response [3] 4.53% | max response [4] 6.94% | max response [5] 2.45% | Potency [6] | Potency [7] | Potency [8] | Potency [9] | Potency [10] | Potency [11]

COc1ccccc1-n1c(SCC(=O)Nc2nc3ccc(C)cc3s2)nc2c(c1=O)SCC2
inactive: max response [1] 2.47% | outcome [2] | max response [3] -3.57% | max response [4] 6.25% | max response [5] 3.32% | Potency [6] | Potency [7] | Potency [8] | Potency [9] | Potency [10] | Potency [11]

COc1cc(/C=C/C(=O)OC2CC(OC(C)=O)C(OC(C)=O)C3C2CCC2C(=O)OC(c4ccoc4)CC23C)ccc1O[C@@H]1O[C@H](CO)[C@@H](O)[C@H](O)[C@H]1O (stereo partly drawn)
inactive: max response [1] -8.1% | outcome [2] | max response [4] -0.283% | max response [5] -18.6% | Potency [6] | Potency [7] | Potency [8] | Potency [9] | Potency [10] | Potency [11]
active: Potency [3] 6.11 µM

OCc1ccccc1O[C@@H]1O[C@H](CO)[C@@H](O)[C@H](O)[C@H]1O
inactive: max response [1] -0.323% | outcome [2] | max response [3] -0.335% | max response [4] 6.41% | max response [5] -2.31% | Potency [6] | Potency [7] | Potency [8] | Potency [9] | Potency [10] | Potency [11]

CO[C@@H]1CC[C@H](OC[C@]2(COC(=O)c3ccc(C)[nH]3)[C@H](OC(C)=O)CC[C@@]3(C)[C@@H]4CC=C(C)[C@@H](C5=C(O)C(=O)OC5O)[C@]4(C)CC[C@@H]32)O[C@H]1C (stereo partly drawn)
inactive: outcome [1] | outcome [2] | max response [3] -0.118% | outcome [4] | max response [5] -6.06% | Potency [6] | Potency [7] | Potency [8] | Potency [9] | Potency [10] | Potency [11]
